Screens deposited in PubChem by National Center for Advancing Translational Sciences (NCATS).
LASV entry inh: qHTS for Inhibitors of binding or entry into cells for Lassa Virus | Lassa virus pseudotype entry inhibition, cell reporter | Potency, µM (series often up to 37.9 µM), for inactives: at the top dose activity change, negative = inhibition, actives largely listed as inhibitors | hit rate 1.2% among 300,000; calls by dose curve; tested in HEK293 cells; further: potency means the concentration at half of the fitted maximal effect; nearly all actives have a fitted effect of over 50% in size
Marburg entry inh: qHTS for inhibitors of binding or entry into cells for Marburg Virus. Marburg virus pseudotyped entry inhibition, cell reporter. Potency, µM (titrated, usually from 37.8 µM), without a hit: at the highest dose activity change, negative = inhibition, usual class: inhibitors. hit rate 1.8% among 300,000. AID 540276, 2011; calls by dose curve; tested in HEK293 cells; further: potency means the concentration at half of the fitted maximal effect
HCV inh: qHTS Assay for Inhibitors of Hepatitis C Virus (HCV) | Huh7.5.1 HCVcc-Cre infection, luciferase reporter, 44 h | Potency, µM (titrated, usually from 41.8 µM), for inactives: top-dose activity change, negative = inhibition, most hits filed as inhibitors | hit rate 3.4% among 340,000 | AID 651820, 2012; further: potency means the concentration at half of the fitted maximal effect
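Cells seeded at 1,000/well and cultured 4 h, then compounds added followed by HCVcc-Cre virus (~0.5 moi). After 44 h further culture, luciferase substrate was added, plates held 15 min at room temperature, and luminescence read for 15 sec.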
FMDV inh: High Throughput Screening for Foot and Mouth Disease Virus Antivirals. AID 1159524, 2015. hit rate 1.2% among 410,000. FMDV antiviral cell-based qHTS. Potency, µM (doses to about 57.9 µM), inactives show at the highest dose activity change, negative = inhibition, actives largely listed as inhibitors; calls by dose curve; tested in HEK293T cells; further: read-out not given here; potency means the concentration at half of the fitted maximal effect; nearly all actives have a fitted effect of over 45% in size
FBPA Giardia inh: qHTS Assay for Inhibitors of Fructose-1,6-bisphosphate Aldolase from Giardia Lamblia. purified Giardia FBPA. Potency, µM (highest dose often 59.6 µM), for the others: top-dose activity, negative = inhibition, most hits filed as inhibitors. hit rate 0.71% among 290,000. AID 2451, 2010; further: potency means the concentration at half of the fitted maximal effect; nearly all actives have a fitted effect of over 55% in size
Target sequence (A8B2U2 whole entry, looked up): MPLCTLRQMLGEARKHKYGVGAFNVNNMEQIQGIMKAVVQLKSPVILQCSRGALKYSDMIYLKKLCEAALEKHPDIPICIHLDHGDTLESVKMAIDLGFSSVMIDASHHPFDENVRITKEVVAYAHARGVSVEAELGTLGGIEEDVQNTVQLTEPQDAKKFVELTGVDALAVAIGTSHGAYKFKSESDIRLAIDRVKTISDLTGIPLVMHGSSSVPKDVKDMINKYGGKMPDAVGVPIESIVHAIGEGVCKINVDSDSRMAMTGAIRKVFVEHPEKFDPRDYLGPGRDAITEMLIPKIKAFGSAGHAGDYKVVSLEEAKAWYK
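40 nM FBPA preincubated 10 min at RT with compound (up to 57.5 uM final), then substrate plus GAPDH/TPI/NAD/arsenate coupling and diaphorase/resazurin added. Fluorescence read after 20 min at RT, 525/598 nm.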
HCMV inh: qHTS Assay for inhibitors of the human cytomegalovirus (HCMV); hit rate 4.5% among 410,000; activity change, negative = inhibition, % at 57.5 µM; HFF cells, HCMV-luciferase reporter, 72 h; active compounds read low; in the data active means activity change below about -60%; inconclusive means no clear call, values can overlap the other calls; inactive means above about -39%
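Screen run at 2 compound doses on HFFs infected with reporter HCMV, MOI 1 PFU/cell. Luciferase activity from cell lysates at 72 h post infection gave inhibition relative to buffer-only and Salinomycin wells.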
* = called active by the depositor; ? = inconclusive; . = no result shown; + = active, no number; [ ] = another dose, or the depositor's remark. Hits are enriched below; roughly 8.3% of the tested compounds scored in any of these assays. Unless noted, the call rests on the fitted dose curve; in most records, active means well fitted curve in the direction sought with a large enough effect; inconclusive means small, poorly fitted or top-dose-only effect, or another doubt; inactive means no such curve, though single readings can be large; an effect the other way counts as inactive or inconclusive. On the % scale 0 is the no-effect control and ±100 the full control effect.

SMILES | LASV entry inh | Marburg entry inh | HCV inh | FMDV inh | FBPA Giardia inh | HCMV inh
COc1cc(-c2nccc3[nH]nc(-c4ccccc4)c23)cc(OC)c1OC | . | . | . | . | . | -19
CCN1CCc2c(sc(NC(=O)c3ccc(S(=O)(=O)N4CCCC(C)C4)cc3)c2C(=O)OC)C1 (centres undefined) | -13%[46.1 µM] | . | . | -14% | . | -39
COc1ccc(CNc2ncnc3c2[nH]c2cc(OC)c(OC)cc23)cc1 | -2%[46.1 µM] | ? | ? | -20% | -5% | -9
C=CCN(c1ccccc1)S(=O)(=O)c1cccc(C(=O)NC2CCN(Cc3ccccc3)CC2)c1 | ? | ? | 14µM* | ? | . | -65*
COC(=O)C1=C(C(=O)OC)[C@]2([C@@H]3CCCCN[C@@H](Cc4ccccc4)C(=O)N3Cc3ccccc3)C=C[C@H]1O2 | . | . | 7.9µM* | -28% | . | -12
CC(C)(C)c1ccc(-c2nc(NCc3cccnc3)c3ccccc3n2)cc1 | ? | ? | 11µM* | 17% | 2% | -72*
CCN(CC)c1ccc(C(=O)NNC(=O)c2ccc3c(=O)n4c(nc3c2)CCC4)cc1 | . | . | 0% | 0% | . | -10
COc1cccc(C2C3=C(N=c4s/c(=C\c5cccc(O)c5)c(=O)n42)c2ccccc2CC3)c1OC (centres undefined) | ? | -23% | ? | -18% | -2% | -96*
CCOC(=O)Nc1ccc2c3c(cccc13)-c1ccccc1-2 | -3% | -15% | 10µM* | 50% | . | -8
COc1ccc(-c2csc3ncnc(N4CCN(c5ccccc5[N+](=O)[O-])CC4)c23)cc1 | ? | ? | 16µM* | ? | -18% | .
N#Cc1ccc(/C=N/NC(=O)c2cc(-c3cccs3)nc3ccccc23)cc1 | ? | 6.3µM* | -10% | 16% | 1% | -20
COC(=O)c1cccc(NS(=O)(=O)c2cccs2)c1C | 3% | -8% | 17% | 20% | 1% | 55
COc1ccc2c(c1)CCc1c(C(=O)Nc3cc(C)n(Cc4ccc(Cl)cc4)n3)noc1-2 | . | -3% | -1% | -8% | -2% | -64*
CC(=O)Nc1cccc(C(=O)/C=C/c2ccc(Br)cc2)c1 | ? | 15µM* | ? | 25µM* | -5% | -71*
COc1cccc(C(=O)Nc2cc(NC(=O)c3cccs3)ccc2C)c1 | . | . | -15% | 16% | -12% | -75*
Cc1csc2c(N3CCN(C(=S)Nc4ccc(C(F)(F)F)cc4)CC3)ncnc12 | . | . | -20% | -8% | -4% | 20
CC(C)(C)NC[C@@H](O)COc1cccc2c1CCCC2=O | . | . | 4% | -12% | . | -38
CCC1CN(CCNC(=O)c2cc3ccccc3oc2=O)Cc2cc(OC)ccc2O1 (centres undefined) | . | . | . | -1% | . | .
COc1ccc(CCNC(=O)C(=O)NCC2OCCN2S(=O)(=O)c2ccc(Br)cc2)cc1OC (centres undefined) | ? | ? | ? | -17% | 4% | 20
COC(=O)c1ccccc1NC1=C/C(=N\S(=O)(=O)c2ccc(C(=O)O)cc2)c2ccccc2C1=O | ? | ? | 10µM* | ? | 1µM* | .
COc1cc2c(cc1NC(=O)CC1SC(N3CCCC3)=NC1=O)oc1ccccc12 (centres undefined) | -13% | ? | 11µM* | ? | -4% | 70
COc1ccc(-c2nnc(SCC(=O)Nc3cccc(C(F)(F)F)c3)nc2-c2ccc(OC)cc2)cc1 | ? | . | . | 8% | . | 7
O=C1C(n2ccc3ccccc32)c2ccccc2N1Cc1ccc(C(F)(F)F)cc1 (centres undefined) | . | . | . | . | . | 21
CC(=O)N1CCN(CC(=O)Nc2ccccc2Sc2ccc(Cl)cc2)CC1 | 5µM* | -14% | ? | ? | 1% | -71*
O=C(Nc1ccc(F)cc1)Nc1cccc(Br)c1 | . | . | -27% | 26% | . | -88*
SMILES | LASV entry inh | Marburg entry inh | HCV inh | FMDV inh | FBPA Giardia inh | HCMV inh
CO/N=C(\C(=O)N[C@@H]1C(=O)N2C(C(=O)OCOC(=O)C(C)(C)C)=C(/C=C\c3scnc3C)CS[C@H]12)c1csc(N)n1 | . | . | . | 1% | . | .
O=C(Nc1ccccc1C(=O)NCC1CC1)c1cccs1 | . | . | . | . | . | 1
Cc1ccc(C(=O)N/N=C\c2ccc[nH]2)cc1[N+](=O)[O-] | 8.9µM* | 4.5µM* | 4.5µM* | 10% | -10% | -7
COCCNC(=O)[C@H](C)/C=C(\c1cccnc1)C(NC(=O)OCc1ccccc1)c1ccc(C(=O)OC)cc1 (some centres undefined) | . | . | . | . | 3% | .
CC(Oc1ccc2c(-c3ccccc3)cc(=O)oc2c1)C(=O)NCc1ccccn1 (centres undefined) | . | . | 25µM* | -21% | 12% | -34
CC1(C(=O)OCC(=O)Nc2ccc(C(N)=O)cc2)CC1(Cl)Cl (centres undefined) | -1% | -17%[46.1 µM] | 2% | 1% | 0% | -30
CSc1cccc(NC(=S)N2CCCN(Cc3ccc(F)cc3)C2)c1 | ? | 6.3µM* | -14% | -3% | ? | 0
CC(Nc1nc(-c2cccnc2)nc2ccccc12)c1ccc(F)cc1 (centres undefined) | -2%[46.1 µM] | ? | 8.9µM* | -4% | 6% | -34
Cc1c(N=C2C=CC(=O)c3ccccc32)c(=O)n(-c2ccccc2)n1C | -2% | ? | -4% | 35µM* | 18µM* | -11
O=c1c2ccccc2[nH]c2ccc(F)cc12 | 7% | 2%[46.1 µM] | ? | -10% | 0% | ?
CSc1cccc(NS(=O)(=O)c2ccc(C(C)=O)cc2)c1 | ? | ? | ? | 11% | 3% | -68*
O=C(OCc1ccc(C(=O)c2ccccc2)cc1)c1cccc(-c2nnc(-c3ccccc3)o2)c1 | ? | ? | 14µM* | 61% | 5% | ?
Cc1onc(-c2c(F)cccc2Cl)c1C(=O)N1CCN(c2ncc(Br)cn2)CC1 | ? | ? | ? | 28µM* | 14% | -4
Cc1cc(C(C)(C)C)cc(C)c1S(=O)(=O)N1CC(=O)Nc2ccccc21 | 11µM* | -35% | ? | -20% | -1% | ?
Cc1ccc(C(=O)OCC(=O)N(C)c2ccccc2)cc1C | -9% | 0%[46.1 µM] | -2% | 0% | 13% | -18
C/C(=N\NC(=O)c1nnn(-c2nonc2N)c1CN(C)c1ccccc1)c1ccccc1O | ? | 8.9µM* | ? | 21% | -12% | -100*
COc1ccc(C(=O)Nn2c(SCC(=O)N3CCC(C)CC3)nc3ccccc3c2=O)cc1 | 8.2µM* | 1.6µM* | -5% | 11µM* | 18% | -62*
CCOc1cc(C#N)c(-n2nnc3c(sc4nc(C)cc(C)c43)c2=O)cc1OCC | 24%[46.1 µM] | ? | . | -21% | . | 2
CCOc1ccc2nc(N3CCCC(C(=O)NCCc4ccc(OC)cc4OC)C3)sc2c1 (centres undefined) | . | ? | . | -1% | . | 15
N#Cc1ccc(CN2CCN(C(=O)c3ccc(S(=O)(=O)NCc4ccco4)cc3)CC2)cc1 | . | . | 6.3µM* | ? | . | 0
O=S(Cc1ccccc1)c1ccccc1 (centres undefined) | 5%[46.1 µM] | 25% | 34% | 5% | . | -20
